The results in this text go back to PubChem BioAssay (NCI).

The panel holds about 79,000 compounds, 15% with a hit somewhere; the sample as a whole holds those more often. Unmarked numbers belong to inactive results. The source made the active and inactive calls. Cut-off read from the data, not from the text of the source: active = growth inhibition above about 70%; inactive = the rest.

Test [1] in a line: NCI Yeast Anticancer Drug Screen. Data for the rad50 strain (AID 155).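 Note: 0% = growth of vehicle-only cultures of the same strain.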 The note with it: S. cerevisiae rad50 strain growth inhibition; at 50.0 µM; hits give high values. The procedure, abridged:
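Yeast carrying a defined DNA repair defect were exposed to test compounds, and growth was compared with vehicle-treated controls to give percent inhibition.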

A short description of test [2]: NCI Yeast Anticancer Drug Screen. Data for the mec2-1 strain (AID 157). The conditions noted are these: S. cerevisiae mec2-1 strain, at 50.0 µM, hits give high values. The procedure, abridged: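 Strain: mec2-1 (DNA repair/cell cycle alteration). Compound exposure, then growth measured; inhibition expressed relative to vehicle.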
The nature of test [3]: NCI Yeast Anticancer Drug Screen. Data for the sgs1 mgt1 strain (AID 161).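 Note: 0% = growth of cultures given vehicle only.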 The conditions noted are these: S. cerevisiae sgs1 mgt1 strain, at 50.0 µM, hits give high values. The essentials: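 Test agents were incubated with a DNA-repair-mutant yeast strain. Growth was then read and compared against vehicle-treated controls.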
The nature of test [4]: NCI Yeast Anticancer Drug Screen. Data for the cln2 rad14 strain (AID 165).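 Note: 0% = growth equal to vehicle treated cultures.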 The conditions noted are these: S. cerevisiae cln2 rad14 strain, at 50.0 µM, hits give high values. The procedure, abridged:
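Compounds are applied to the cln2 rad14 yeast strain, and growth is then compared with that of vehicle-treated cultures to give inhibition.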

A short description of test [5]: NCI Yeast Anticancer Drug Screen. Data for the bub3 strain (AID 167). The conditions noted are these: S. cerevisiae bub3 mutant strain, at 50.0 µM, hits give high values. The procedure, abridged: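 Compounds were applied to a genetically altered yeast strain carrying a cell-cycle control defect. Growth inhibition was scored against vehicle-treated controls.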
The nature of test [6]: NCI Yeast Anticancer Drug Screen. Data for the mlh1 rad18 strain (AID 175). The note with it: S. cerevisiae mlh1 rad18 strain growth inhibition; at 50.0 µM; hits give high values. The essentials:
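Read-out is yeast growth inhibition, calculated against vehicle-only controls. The compound was applied to a strain engineered with DNA damage repair alterations.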

`CC1=CCCCC1(C)/C(C)=N/Nc1ccc([N+](=O)[O-])cc1[N+](=O)[O-]` (stereo not given): the growth inhibition in test [1] is 2.05%; in test [2], 7.3%; in test [3], 2.8%; in test [4], 2.75%; in test [5], -1.4%; in test [6], -15.3%.

As to `CN=C(N)SCCCCCCSC(N)=NC`, the growth inhibition in test [1] was -1.5%; in test [2] it was 0%; in test [3] it was 16.6%; in test [4], 26.1%; in test [5], -3.6%; in test [6] it was 4.15%.

Take `Cc1ncc([N+](=O)[O-])n1CCNCCCCn1ccnc1[N+](=O)[O-]`: the growth inhibition in test [1] was -28.4%; in test [2], -21.6%; in test [3], -6.15%; in test [4], -23.7%; in test [5], -52.3%; in test [6], -17.9%.

As to `O=c1nc(N2CCSCC2)ccn1C1OC(CO)C(O)C1O` (stereo not given), the growth inhibition in test [1] was -6.5%; in test [2], -6.7%; in test [3], -8.45%; in test [4] it was -5.75%; in test [5], -3.5%; in test [6] it was -2.25%.

Turning to `N#C/C(C(=O)NCc1ccccc1)=C(/N)N1CCCC1`, the growth inhibition is -4.95% in test [1]; -16.2% in test [2]; 0.25% in test [3]; -16.6% in test [4]; -5.3% in test [5]; -0.15% in test [6].

On to `O=C(O)c1c(-c2ccc(Cl)cc2)c(-c2ccc(Cl)cc2)nn(CCO)c1=O`, for which the growth inhibition in test [1] was 33.8%; in test [2], 25.8%; in test [3] it was 33.4%; in test [4] it was 7.4%; in test [5], 1.5%; in test [6], 35.6%.

In the case of `Cc1ccc2[nH]c3c(ncc4[nH]c5ccccc5c43)c2c1`, the growth inhibition in test [1] was 59.3%; in test [2], 44.1%; in test [3], 62.8%; in test [4] it was 52.1%; in test [5], 62.9%; in test [6], 62%.

Consider `COc1c(NC(=O)Nc2ccc(F)c([N+](=O)[O-])c2)cccc1[N+](=O)[O-]`, for which the growth inhibition in test [1] was 7.85%; in test [2] it was 22.1%; in test [3], 10%; in test [4], 2.8%; in test [5], 20.1%; in test [6] it was 27.8%.

Take `O=C(CCN1C(=O)c2ccccc2C1=O)c1cnc[nH]1`: the growth inhibition in test [1] is 13.8%; in test [2] it was 16.9%; in test [3], 13.4%; in test [4] it was -4.5%; in test [5], 2.6%; in test [6], 10.4%.

Consider `O=C(/C=C/CC(O)(c1ccccc1)c1ccccc1)Nc1ccccc1Cl`, for which the growth inhibition in test [1] is -15.2%; in test [2], -25.9%; in test [3], -4.85%; in test [4], 2.5%; in test [5], 10.1%; in test [6], -10.2%.

For `COC(=O)c1ccc(Cn2ccc(=O)n(Cc3ccc(C(=O)OC)cc3)c2=O)cc1`, the growth inhibition in test [1] is 63.2%; in test [2] it was 23.8%; in test [3], 74.6% (active); in test [4], 30.6%; in test [5] it was 31.3%; in test [6], 43.1%.

As to `C[C@H]1C[C@](C)(CO)Oc2oc3ccccc3c(=O)c21`, the growth inhibition was 4.5% in test [1]; 10.3% in test [2]; 17.4% in test [3]; 4.75% in test [4]; 7.2% in test [5]; 13.1% in test [6].

As to `O=c1nnc(O)c2n(O)cccc1-2`, the growth inhibition in test [1] is -24.2%; in test [2], -11.8%; in test [3] it was 6.55%; in test [4], -42.5%; in test [5] it was -1.75%; in test [6], 14%.

Take `CC(=O)CC(=O)NCc1ccc2c(c1)OCO2`: the growth inhibition was -17.4% in test [1]; -9.2% in test [2]; -16.3% in test [3]; 3.75% in test [4]; -15.1% in test [5]; -11.8% in test [6].

Take `CC[C@H](/C=C/[C@@H](C)[C@H]1CC[C@H]2[C@@H]3CC[C@@H]4CC(=O)CC[C@]4(C)[C@H]3CC[C@]12C)C(C)C`: the growth inhibition was 29.9% in test [1]; -13.8% in test [2]; 9.6% in test [3]; 1.15% in test [4]; 35.5% in test [5]; 34% in test [6].

As to `CCCCCCCCCCCCCCCCCCCCCC(C)C`, the growth inhibition was -8% in test [1]; 0.8% in test [2]; -10.9% in test [3]; -8.6% in test [4]; -7.55% in test [5]; -31.4% in test [6].

As to `CC(=O)Nc1ccc(S(=O)(=O)CCN2C(=O)c3ccccc3C2=O)cc1`, the growth inhibition in test [1] is -4.55%; in test [2] it was -8.85%; in test [3], 12.3%; in test [4] it was -62.5%; in test [5], 4.35%; in test [6], -16.8%.

Turning to `CCCCCCCCCCCCCCOc1ccc2ccccc2c1`, the growth inhibition is 21.5% in test [1]; 6.7% in test [2]; 6.5% in test [3]; -10.4% in test [4]; -6.05% in test [5]; -4% in test [6].

For `COC(=O)CCSCCC(=O)OC`, the growth inhibition in test [1] is 1.5%; in test [2], -0.15%; in test [3], -8.15%; in test [4] it was -8.2%; in test [5] it was 1.75%; in test [6] it was -1.95%.

As for `CC1C=CC(C)S(=O)N1C(=O)Cc1ccccc1` (stereo not given), the growth inhibition in test [1] is -2.6%; in test [2], -14.6%; in test [3], -9.35%; in test [4], -16.9%; in test [5], -25.5%; in test [6], -19.6%.
